# Data taken from PubChem BioAssay (NCI).
# Compounds without any hit were thinned out: in the full panel of roughly 83,000, 20% have a hit.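 Method: cells in 96-well plates; compound added at one concentration; 48 h incubation; percent growth measured; values under 10 scored active.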 The source made the active and inactive calls.
# System: NCI-H226 lung
# Assay: NCI-60 one-dose screen, 48 h (100 = growth as untreated, 0 = no growth, -100 = all killed)
# Conditions: 10 µM unless noted
# Experimental: Growth inhibition of the NCI-H226 human Non-Small Cell Lung tumor cell line is measured as a screen for anti-cancer activity. Cells are grown in 96 well plates and exposed to the test compound for 48 hours. Compounds are tested at a single concentration, which is 10^-5 M for most compounds. The reported endpoint is percent growth (GI% or GIPRCNT), where numbers from 0 - 100% represent growth inhibition, and numbers from -100% - 0 represent cell death. For example, a value of 40 represents 60% growth inhibition. A value of 0 means no net growth occurred over the course of the experiment. A value of -40 indicates 40% of cells at the beginning of the experiment died by the end of the experiment. A value of -100 means all cells are dead at the end of the experiment.
# NCI-60 Human Tumor Cell Lines Screen was performed using the standard one-dose NCI protocol, which is described in more detail at https://dtp.cancer.gov/discovery_development/nci-60/default.htm.
# Compounds with GIPRCNT values below 10 were considered active. Activity score was based on GIPRCNT using the following formula: […]
# Score is 0 for GIPRCNT values of 100 or above, 50 for GIPRCNT values of 0, and 100 for GIPRCNT values of -100.
row,SMILES,growth
1,CC[C@@H](C(=O)[C@@H](C)[C@@H](O)[C@H](C)[C@@H]1O[C@@H]([C@@H](CC)C(=O)NCCc2ccc(F)cc2)CC[C@@H]1C)C1O[C@]2(C=CC(=O)[C@]3(CC[C@@](C)([C@H]4CC[C@](O)(CC)[C@H](C)O4)O3)O2)[C@H](C)C[C@@H]1C (stereo not given in full),24.2% (inactive)
2,O=C(/C=C(/C=C/c1cccc2[nH]ccc12)OB(F)F)/C=C/c1cccc2[nH]ccc12,-54.9% (active)
3,S=C1CCSC(=S)N1CCCN1C(=S)CCSC1=S,101% (inactive)
4,c1cc2[nH]ncc2cc1-c1nc2ccc3[nH]ncc3c2c2c1CCCC2,29.4% (inactive)
5,O=S(=O)(Nc1ccc(Cl)cc1)c1ccc(-c2cnc(C3CC3)o2)cc1,61.4% (inactive)
6,CN(C)CCCC1(c2ccc(F)cc2)OCc2cc(-c3cccc4[nH]ccc34)ccc21 (stereo not given),65.7% (inactive)
7,COc1ccc(C(=O)Nc2ncc(Cc3ccc(F)cc3)s2)cc1,40.9% (inactive)
8,Cc1ccc(Cl)cc1Nc1nc(C(F)(F)F)ccc1C(=O)N/N=C/c1cccnc1,30.7% (inactive)
9,C=C1C(=O)O[C@H]2[C@H]1CC/C(COC(=O)NCc1cc[nH]c1)=C\CC[C@@]1(C)O[C@@H]21,68.5% (inactive)
10,O=C1NC(=O)c2c1c1c3ccccc3ccc1c1[nH]c3ccc(Br)cc3c21,48.9% (inactive)
11,CCN(CC)CCOc1ccc(-c2c(-c3ccccc3)c(=O)oc3ccccc23)cc1,82.7% (inactive)
12,C#CCOc1cccc(Nc2ncnc3c(NC(=O)C=C)cccc23)c1,52% (inactive)
13,COc1ccc(/C=N/NC(=O)CCN2c3ccccc3Sc3ccccc32)cc1,86.5% (inactive)
14,COc1ccc(N2CCC(=O)NC2=S)cc1,98.6% (inactive)
15,COC(=O)c1c2c(c(C)[n+]([O-])c1C)C(=O)C=C(NCc1ccc(Br)cc1)C2=O,-42.9% (active)
16,Nc1nc(=S)c2ncn(C3OC(COP(=O)(O)O)C(O)C3O)c2[nH]1 (stereo not given),32.8% (inactive)
17,CCOC(=O)C(=Cc1cccc(Br)c1)C(=O)OCC,45.2% (inactive)
18,CCOC(=O)c1c(NC(=O)c2ccc(C(C)C)cc2)sc2c(CN(C)C)c(O)ccc12,85.2% (inactive)
19,CCNc1cc(-c2cccc(OC(F)(F)F)c2)nc2ccc(N3CCCC3)cc12,37.3% (inactive)
20,c1cnc2[nH]cc(-c3csc(-c4cn(CCCN5CCOCC5)c5ccccc45)n3)c2c1,61.5% (inactive)

row,SMILES,growth
1,C#CCOc1ccc2ncnc(Nc3ccc(NC(=O)CCl)cc3)c2c1,47.6% (inactive)
2,COc1cccc(NC(=O)Cn2cc(CN3CCN(c4ccnc5cc(Cl)ccc45)CC3)nn2)c1,81.6% (inactive)
3,N#Cc1cnc(NCCc2ccncc2)nc1-n1cnc2ccccc21,68.7% (inactive)
4,CCNc1nc(-c2ccc(Cl)c(OC)c2)c(-c2ccnc(NCCCNS(=O)(=O)c3ccc(Cl)cc3)n2)s1,72.2% (inactive)
5,CO/N=C(/C)c1ccc(NC(=O)CSc2nnc(-c3ccncc3)n2-c2ccccc2)cc1,24.2% (inactive)
6,CCOC(=O)c1cc2c(=O)oc3ccccc3c2oc1=O,101% (inactive)
7,Oc1c(Cl)cc(Cl)c2ccc(Cn3cc(-c4cc(C(F)(F)F)cc(C(F)(F)F)c4)nn3)nc12,82.1% (inactive)
8,Cc1c(-n2nnc(-c3nc4ccccc4s3)c2N)c(=O)n(-c2ccccc2)n1C,91.4% (inactive)
9,C=C(C)[C@@H]1CC[C@]2(C(=O)O)CC[C@]3(C)[C@H](CC[C@@H]4[C@@]5(C)C[C@@H](Cc6cn(CCO[C@@H]7O[C@H](COC(C)=O)[C@H](OC(C)=O)[C@H](OC(C)=O)[C@H]7OC(C)=O)nn6)[C@H](O)C(C)(C)[C@@H]5CC[C@]43C)[C@@H]12,81.9% (inactive)
10,O=C1c2cccnc2C(=O)c2c1c(C(=O)NCCn1ccnc1)c1ccccn21,51.5% (inactive)
11,CCOC(=O)C1=C(NC)OCC1=O,96.3% (inactive)
12,Fc1ccc(-c2nn(-c3ccccc3)cc2-c2nc3ccccc3o2)cc1,84.4% (inactive)
13,Cc1ccc(-c2nc3nc(-c4ccc(F)cc4)nc(N4CCNCC4)c3o2)cc1,116% (inactive)
14,CC(C)(C)n1cc(-c2ccnc(NCCNS(=O)(=O)c3cccc(F)c3)c2)c(-c2ccccc2)n1,90.1% (inactive)
15,CC(C)CCC[C@@H](C)[C@H]1CC[C@H]2[C@@H]3CC=C4C[C@@H](C(C(=O)O)C(=O)O)CC[C@]4(C)[C@H]3CC[C@]12C,-62.9% (active)
16,Oc1c(Cl)cc(Cl)c2ccc(Cn3cc(-c4cc(F)cc(F)c4)nn3)nc12,95.1% (inactive)
17,COC(C(=O)[C@@H](O)[C@@H](C)O)[C@@H]1Cc2cc3cc(O[C@H]4C[C@@H](O[C@H]5C[C@@H](O)[C@H](O)C(C)O5)[C@H](O)C(C)O4)c(C)c(O)c3c(O)c2C(=O)[C@H]1O[C@H]1C[C@@H](O[C@H]2C[C@@H](O[C@H]3C[C@@H](O)[C@H](OC)C(C)O3)[C@@H](O)C(C)O2)[C@H](O)C(C)O1 (stereo not given in full),7.45% (active)
18,O=C(Nc1cc(Cl)ccc1O)c1ccc(Nc2ccnc(C(F)(F)F)c2)cc1,52.1% (inactive)
19,Cc1ccc(-c2nc3nc(-c4ccccc4)nc(N4CCNCC4)c3o2)cc1,-68.6% (active)
20,Cc1nc2c(=O)[nH]c(SCC(=O)Nc3cccc(F)c3)nc2[nH]c1=O,98.8% (inactive)
